How the values were obtained:
Test in all cases: PBM binding z-score (relative to random genomic background probes); higher = stronger binding; sequences stand for … in GC…GCGATTGACAGCGTAGAATGAAGG
[1] = tested on: FXR:RXRa (NR concentration 270 nM, RXRa partner concentration 90 nM)
Summary of the method: (§1)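 Binding z-scores were set against random background probes. The data came from custom Agilent 4×180K protein-binding microarrays carrying double-stranded probes with 34-nt variable regions, incubated 1 h with ligand-free nuclear receptor dimers. Partner-specific antibodies detected binding, and scanned fluorescence was regression-normalized.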

[2] = tested on: LXRa:RXRa (NR concentration 270 nM, RXRa partner concentration 90 nM)
Summary of the method: as §1

[3] = tested on: LXRa homodimer (NR concentration 270 nM)
Summary of the method: as §1

[4] = tested on: LXRb:RXRa (NR concentration 270 nM, RXRa partner concentration 90 nM)
Summary of the method: as §1

[5] = tested on: LXRb homodimer (NR concentration 270 nM)
Summary of the method: as §1

[6] = tested on: PPARa:RXRa (NR concentration 270 nM, RXRa partner concentration 90 nM)
Summary of the method: as §1

[7] = tested on: PPARg:RXRa (NR concentration 180 nM, RXRa partner concentration 90 nM)
Summary of the method: as §1

[8] = tested on: PPARg:RXRa 270nM:90nM, anti-RXR (NR concentration 270 nM, RXRa partner concentration 90 nM)
Summary of the method: as §1

[9] = tested on: PPARg:RXRa 30nM:10nM, anti-RXR (NR concentration 30 nM, RXRa partner concentration 10 nM)
Summary of the method: as §1

[10] = tested on: PPARg:RXRa 90nM:30nM, anti-RXR (NR concentration 90 nM, RXRa partner concentration 30 nM)
Summary of the method: as §1

[11] = tested on: PPARg:RXRa DBDmut IVT, anti-RXR (DBD mutation: RXRa K156A/R161A, NR concentration 270 nM, RXRa partner concentration 90 nM)
Summary of the method: as §1

[12] = tested on: PPARg:RXRa IVT, anti-PPARg (NR concentration 270 nM, RXRa partner concentration 90 nM)
Summary of the method: as §1

[13] = tested on: PPARg DBDmut:RXRa IVT, anti-PPARg (DBD mutation: PPARg1 K132A/R137A, NR concentration 270 nM, RXRa partner concentration 90 nM)
Summary of the method: as §1

[14] = tested on: PPARg DBDmut IVT, anti-PPARg (DBD mutation: PPARg1 K132A/R137A, NR concentration 270 nM)
Summary of the method: as §1

[15] = tested on: PPARg homodimer (NR concentration 180 nM)
Summary of the method: as §1

[16] = tested on: PXR:RXRa (NR concentration 270 nM, RXRa partner concentration 90 nM)
Summary of the method: as §1

[17] = tested on: PXR homodimer (NR concentration 270 nM)
Summary of the method: as §1

[18] = tested on: RARa:RXR (NR concentration 270 nM, RXRa partner concentration 90 nM)
Summary of the method: as §1

[19] = tested on: RARa homodimer (NR concentration 270 nM)
Summary of the method: as §1

[20] = tested on: RARb:RXRa (NR concentration 270 nM, RXRa partner concentration 90 nM)
Summary of the method: as §1

Sequence	PBM binding z-score [1]	PBM binding z-score [2]	PBM binding z-score [3]	PBM binding z-score [4]	PBM binding z-score [5]	PBM binding z-score [6]	PBM binding z-score [7]	PBM binding z-score [8]	PBM binding z-score [9]	PBM binding z-score [10]	PBM binding z-score [11]	PBM binding z-score [12]	PBM binding z-score [13]	PBM binding z-score [14]	PBM binding z-score [15]	PBM binding z-score [16]	PBM binding z-score [17]	PBM binding z-score [18]	PBM binding z-score [19]	PBM binding z-score [20]
CGTAGTTGGTCAGGAGGTCACACACCGGATATGA	3.37	3.49	2.03	3.36	0.65	4.17	2.96	4.01	1.36	3.36	1.51	3.49	0.964	0.266	4.08	4.4	1.55	4.87	1.81	3.54
CCGACTGGGGCAAGGGTACCATAACGCACAGCCA	-0.555	-0.391	-0.264	-0.192	-1.39	1.5	4.24	4.92	2.6	4.6	2.26	3.6	0.123	-0.113	0.601	-0.478	-0.439	-0.197	-0.395	0.933
TCGAGTAGGTTAGGGACATTCAGAATGGCGTCGA	0.438	-0.314	-0.491	-0.146	-0.828	0.561	0.371	0.659	1.18	0.799	1.85	1.17	-0.378	-1.4	0.27	-0.0606	-0.414	0.186	-0.0818	0.661
GCGACTGGGACATCAGCAGGTTACCATAACTTAA	-0.41	-0.456	-0.462	-0.188	-0.768	0.248	0.495	-0.264	-0.28	-0.281	1.95	1.18	-0.236	-1.24	-0.146	-0.226	-0.651	-0.109	-0.694	0.0627
TCTGTTAGGTCAGTTGGTCAGCTAACGAGCTGCC	2.18	1.74	0.264	1.37	2.71	1.99	0.27	2.47	3.02	2.76	2.15	3.2	2.86	2.08	1.91	0.988	0.313	1.29	0.814	3.71
GTACCAAGGTGAATAGGTCGTTGCTGAGTAGGCG	0.799	0.799	-0.43	0.493	-0.623	2.23	1.21	1.71	-0.00379	1.18	1.82	2.55	-0.221	0.00615	0.964	0.496	-0.427	1.55	-0.268	1.96
CCTGCTAGGGCATGGTCAGCTAATCTACAGTATG	-0.287	-0.381	-0.466	-0.695	-1.06	-0.338	0.0735	-0.381	-0.463	-0.375	1.27	0.942	-0.789	-1.21	-0.604	-0.584	-0.686	-0.414	-0.802	1.43
TCTTGTAGATCAATAGAGGTTCAGAAAGTGCGCT	0.408	0.78	-0.0503	0.293	-0.193	0.663	-0.13	1.35	2.81	2.47	1.62	0.382	0.0591	1.1	-0.371	1.06	0.746	0.485	0.189	0.0734
ATCTCTAGGTAAGACTCATTTCAGTGAAGAACGC	0.503	0.373	0.526	0.488	0.888	-0.0236	0.0953	0.265	0.363	0.295	2.23	1.3	0.559	1.36	1.13	-0.0936	0.605	0.211	1.77	0.27
CTACCAAGGAGAACAAGGTCGTTGATTACTATTC	0.511	0.515	0.637	0.992	0.011	0.978	0.183	-0.0538	-0.107	-0.114	0.168	0.269	-0.0895	0.25	0.615	1.23	1.05	1.17	0.421	0.589
TCTTCTAGATCAACAGGAGGTTAAGAAAGATCGA	0.645	1.25	0.194	0.772	0.728	1.24	0.0258	1.94	3.46	2.67	1.93	1.19	1.81	1.8	0.382	0.755	0.113	1.32	0.555	0.762
CCGGACAGGTGAAAGGTAACTCAGTCTGGTACGC	0.736	0.472	-0.206	0.874	-0.858	3.17	4.79	5.2	3.2	5.45	1.68	2.68	-0.561	-0.876	0.751	0.988	0.241	1.91	-0.413	1.46
CCTATTAGTTGACAATAAGGGCAACCGAAGCTCG	0.365	0.482	0.182	0.544	0.647	0.418	0.511	0.218	0.0655	0.0255	0.466	0.343	0.307	0.312	0.811	0.771	0.868	1.07	1.45	1.21
ATCTCTAGGTAAAGATAGTTCAGTCAATGCAAAT	0.395	4.34	0.831	0.948	0.433	0.518	0.623	0.469	0.292	0.471	2.07	1.73	0.964	1	0.843	1.05	0.38	0.522	0.556	0.692
CCTTATGGGTCAAGGTTATAGCACGGGTGGTACG	4.02	2.78	0.0856	2.3	-0.169	4.23	5.35	5.19	2.54	4.72	4.52	5.46	1.19	0.531	2.47	2.43	0.248	3.32	0.847	3.63
CCTCGGAGGACAGCAGGTCAGAGCTGTCCGCTTT	0.494	0.589	-0.357	-0.0868	-0.729	0.521	-0.863	-0.393	-1.22	-1.04	-0.0532	-0.162	-1.57	-1.57	0.113	0.0301	-0.196	0.742	-0.236	2.04
TCTCGGAGGACACGAATGGTCAGAGCTCGACATC	0.104	0.0169	-0.468	-0.483	-0.915	-0.144	0.236	0.78	2.1	1.28	1.33	-0.256	-0.6	-0.622	-0.755	-0.324	-0.617	-0.159	-0.635	1.5
TCTATTAGTTGAAGGGCAACCGTCGAGTCCGTTT	0.742	0.933	0.368	0.792	0.191	0.493	-0.355	2.08	3.65	2.84	2.35	0.992	0.699	1.21	0.883	0.735	0.911	0.24	1.09	1.63
TCATATAGGTAAAACGTGAAAGTCGGTGTGGTAA	0.91	0.644	0.37	0.856	0.255	2.09	2.92	4.34	4.63	4.71	6.04	2.88	0.79	1.01	1.25	0.221	0.241	0.571	1.24	0.406
ATCTCTAGGTAACCGAGTTCAGTGAATGCCGAAC	0.422	0.883	1.08	0.706	0.377	1.44	0.672	1.1	-0.103	0.724	3.51	2.9	0.719	0.977	0.0322	2.93	2.94	1.04	0.216	0.826
GCTCGGAGGACCAGGTCAGAGCTTTGTCCGTAGA	0.0133	-0.0636	-0.562	-0.241	-1.47	0.776	-0.725	-0.204	-1.11	-0.616	-0.0233	-0.0399	-1.45	-1.52	-0.553	0.343	-0.875	0.505	-0.985	1.35
CCTACTGGGCTATTCAGAGGTCATTGATCATATG	2.44	4.58	7.28	3.7	0.414	3.44	1.17	2.73	0.812	1.97	2.84	2.73	0.261	0.0805	2.7	4.9	2.27	4.54	0.714	2.79
TAGCCTAGGTCAAATCGGGCCAGTATACGCTATA	5.06	4.49	0.78	3.26	0.87	4.1	2.33	2.88	0.735	2.01	1.98	3	0.169	0.237	1.68	2.95	-0.306	2.74	-0.373	3.68
TCATATAGGTAATACAGGCGAAAGTCGGCATCTA	0.743	0.759	0.19	0.501	-0.147	1.06	0.851	2.29	4.01	3.08	3.6	2.22	1.28	0.916	0.655	0.46	0.00877	0.48	0.962	0.247
AGAATGAGGTTATACGTAGATCAGGGAAGAAAGT	2.37	1.99	0.0175	1.7	0.71	3.18	2.1	2.02	0.854	1.48	4.01	1.92	0.956	1.16	0.9	1.2	0.682	1.82	0.738	1.54
GGAACTAGGGCATTCGAGTTGATAGCATGGCGAT	0.225	0.214	-0.0911	-0.433	-0.474	2.54	3.49	3.04	0.86	1.91	7.47	7.05	0.246	1.27	0.796	1.44	-0.109	0.587	-0.515	0.965
CAAGACAGGTGAGAAGGTAACTCAGCCTCGATTA	0.353	0.452	-0.0734	0.183	0.194	0.791	0.815	0.902	0.302	0.808	0.761	1.21	-0.174	-0.268	0.64	0.215	0.678	0.355	0.384	0.867
CAAACTAGGTCAAAGCTCAAAGTCGAGCCAACCA	4.62	3.4	0.633	2.4	0.592	5.71	10.2	8.74	9.03	9.54	8.73	8.57	5.63	0.922	1.88	1.33	0.241	2.86	0.284	3.84
CAAACTAGGTCAAAGAGGTCAAAGTCCGTGCGTA	6.71	6.33	6.39	5.91	2.23	6.17	8.55	7.69	6.36	7.64	8.36	8.45	2.17	1.31	5.02	6.37	10.5	6.42	2.57	4.77

From the supplement of paper PMC6555819
